Most compounds without a hit are left out; they make up all but 7.4% or so of the library.
ELG1 genotox: qHTS screen for small molecules that induce genotoxicity in human embryonic kidney (HEK293T) cells expressing luciferase-tagged ELG1 | HEK293T ELG1-luciferase reporter, luminescence, 16 h | Potency, µM (top dose mostly 46 µM), actives largely listed as activators | 330,000 compounds, 1.3% hits | AID 504466, 2011; note: nearly all actives have a fitted effect of over 60% in size
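HEK293T cells expressing luciferase-tagged ELG1 were treated with compound or DMSO for 16 hr at 37°C. Luciferase activity was then read after 30 min with ONE-Glo at room temperature; rising signal flags genetic stress.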
SMN2 splice up: qHTS Assay for Enhancers of SMN2 Splice Variant Expression; HEK293 SMN2-luciferase splicing reporter, luminescence, 30-36 h; Potency, µM (top dose mostly 46.1 µM), hits mostly activators; 210,000 compounds, 2.8% hits; AID 1458, 2008; note: nearly all actives have a fitted effect of over 55% in size
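qHTS luciferase splicing reporter: luminescence rises when SMN2 exon 7 is included in transfected HEK293 cells. Compound exposure lasted 30-36 h at 37C, with 4.5 mM final sodium butyrate as control, followed by a ONE-Glo read.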
NPC1 prom act: qHTS Assay for NPC1 Promoter Activators. Huh7 NPC1 promoter luciferase reporter, 24 h. Potency, µM (titrated, usually from 9.22 µM), most hits filed as activators. 320,000 compounds, 2.4% hits. AID 485313, 2010; note: nearly all actives have a fitted effect of over 60% in size
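Compounds in DMSO were transferred onto Huh7 NPC1-luciferase reporter cells pre-incubated 2 h; after 24 h at 37 °C, Amplite reagent was dispensed and luminescence recorded 10 min later.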
FLuc modulator: qHTS profiling assay for firefly luciferase inhibitor/activator using purifed enzyme and Km concentrations of substrates (counterscreen for miR-21 project). Luciferin 4-monooxygenase (Photinus pyralis), P08659. Potency, µM (doses to about 57.5 µM), hits mostly inhibitors. purified FLuc, Km substrates, luminescence inhibition. 360,000 compounds, 6.9% hits; note: nearly all actives have a fitted effect of over 55% in size
Target sequence (P08659 whole entry, looked up): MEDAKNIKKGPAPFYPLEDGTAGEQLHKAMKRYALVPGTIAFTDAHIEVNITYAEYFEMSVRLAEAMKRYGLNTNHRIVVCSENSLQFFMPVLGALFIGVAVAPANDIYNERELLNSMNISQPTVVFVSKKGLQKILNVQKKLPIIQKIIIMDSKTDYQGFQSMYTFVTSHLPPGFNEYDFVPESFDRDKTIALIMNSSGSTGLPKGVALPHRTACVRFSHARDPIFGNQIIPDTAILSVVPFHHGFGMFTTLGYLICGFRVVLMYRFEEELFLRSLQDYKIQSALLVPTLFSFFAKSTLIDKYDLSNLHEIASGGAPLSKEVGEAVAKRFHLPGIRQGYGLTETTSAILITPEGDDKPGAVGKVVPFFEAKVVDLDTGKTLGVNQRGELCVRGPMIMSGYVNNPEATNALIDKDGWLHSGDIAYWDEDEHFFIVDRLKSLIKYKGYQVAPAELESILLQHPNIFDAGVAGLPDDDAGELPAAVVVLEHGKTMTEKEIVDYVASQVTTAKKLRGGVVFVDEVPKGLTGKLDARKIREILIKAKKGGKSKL
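Purified P. pyralis luciferase (10nM final) with 10uM D-luciferin and 10uM ATP (Km levels) in 50mM Tris acetate pH 7.5, 10mM Mg acetate, 0.01% Tween-20, 0.05% BSA; qHTS 6-point titration, ~60 µM downward; luminescence read.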
Rab9 prom act: qHTS Assay for Rab9 Promoter Activators | Huh7 Rab9 promoter-luciferase reporter, luminescence, 24 h | 320,000 compounds, 2.8% hits | Potency, µM (doses to about 9.22 µM), hits mostly activators; note: nearly all actives have a fitted effect of over 60% in size
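Luminescence from Amplite-detected luciferase (10 minutes, ambient) reports Rab9 promoter activation. Before that, stable Rab9-luciferase Huh7 cells (1500/well, reduced-serum OP-MEM I plus 10% FBS) were exposed to compound for 24 hours at 37C.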
Of the large screens only hits and unclear results are named; the others gave an inactive call. Calls come from the whole dose curve; as a rule, active = well fitted curve in the direction sought with a large enough effect; inconclusive = small, poorly fitted or top-dose-only effect, or another doubt; inactive = no such curve, though single readings can be large; an effect the other way counts as inactive or inconclusive.

Cc1ccc(S(=O)(=O)NCCc2nnc3ccc(SCc4cccc(F)c4)nn23)cc1	none (no result: ELG1 genotox, SMN2 splice up, NPC1 prom act, Rab9 prom act)
Cc1cn2c(=O)c3ccccc3nc2n2c(=O)c3ccccc3nc12	none (no result: ELG1 genotox, NPC1 prom act, FLuc modulator, Rab9 prom act)
COc1cc(C2Nc3cccc4cccc(c34)N2)ccc1OC(C)=O	FLuc modulator 12µM
CCCCNc1nc(C)nc2c1nc(-c1ccccc1)n2CCN1CCCCC1	none (no result: ELG1 genotox, NPC1 prom act, FLuc modulator, Rab9 prom act)
CCn1c(=O)c2cc(C(=O)NCc3cc(OC)ccc3OC)sc2c2ccccc21	none (no result: ELG1 genotox, NPC1 prom act, Rab9 prom act)
CC#CCOC(=O)C1=CCCN(C)C1	none (no result: ELG1 genotox, NPC1 prom act, FLuc modulator, Rab9 prom act)
CC(C)C(=O)Nc1cccc(C(=O)OCC(=O)c2ccc(Cl)cc2Cl)c1	FLuc modulator 1.2µM
COC(=O)c1ccccc1NC(=O)c1c(O)c2c([nH]c1=O)CCCC2	FLuc modulator 21µM
COc1ccc(Cc2nc3ccc(C(=O)N4CCCC4)cc3o2)cc1	ELG1 genotox inconclusive, NPC1 prom act 3.16µM, FLuc modulator 13.5µM, Rab9 prom act 2.24µM (no result: SMN2 splice up)
CCOc1cccc(/C=C/c2ccc3cccc(O)c3n2)c1OC	ELG1 genotox 21µM, NPC1 prom act 3.2µM, FLuc modulator 4.8µM (no result: SMN2 splice up)
Cc1ccccc1C(=O)O/N=C(\N)c1ccncc1	ELG1 genotox inconclusive, NPC1 prom act inconclusive, FLuc modulator 4.3µM, Rab9 prom act 3.2µM (no result: SMN2 splice up)
COc1cc(/C=C2/C(=O)NN(c3ccc(Cl)cc3)C2=O)cc(Br)c1O	FLuc modulator 27µM (no result: SMN2 splice up)
O=C(NC(=S)Nc1cc(-c2nc3ccccc3[nH]2)ccc1Cl)c1ccc2c(c1)OCO2	FLuc modulator 6.75µM
CCNc1nc(-c2cc(C)n(Cc3ccco3)c2C)cs1	FLuc modulator inconclusive
COc1cccc(C(=O)NCc2cn3ccccc3n2)c1	none (no result: ELG1 genotox, SMN2 splice up, NPC1 prom act, Rab9 prom act)
COc1ccc(C(=O)CC2SC(N)=NC2=O)cc1 (stereo not given)	none (no result: SMN2 splice up)
CSc1nc2ccc3nc(NC(=O)c4ccccc4)sc3c2s1	ELG1 genotox inconclusive, SMN2 splice up inconclusive, NPC1 prom act 3.16µM, FLuc modulator inconclusive, Rab9 prom act 3.55µM
Cc1ccc(-c2nnc(COC(=O)c3cccs3)o2)cc1	ELG1 genotox inconclusive, NPC1 prom act inconclusive, FLuc modulator 6.7µM (no result: SMN2 splice up)
CCOC(=O)N1CCc2c(sc(NCc3ccc(OC)c(Br)c3)c2C(=O)Nc2cc(OC)ccc2OC)C1	none (no result: ELG1 genotox, SMN2 splice up, NPC1 prom act, Rab9 prom act)
N/C(=N\OC(=O)COc1ccc2ccccc2c1)c1ccncc1	FLuc modulator inconclusive (no result: SMN2 splice up)
O=C(O)CSc1c2c(nc3cc(C(=O)Nc4cccc(C(F)(F)F)c4)ccc13)CCC2	FLuc modulator 27µM (no result: SMN2 splice up)
Cc1cccc(NC(=S)NCCc2ccccc2)c1C	none (no result: SMN2 splice up)
CC(=O)Nc1cccc(N(C)S(C)(=O)=O)c1	none
CCC1CCCCN1C(=O)CSc1nnc(-c2cccs2)o1 (stereo not given)	ELG1 genotox 6.5µM, SMN2 splice up inconclusive, NPC1 prom act inconclusive, FLuc modulator 17µM, Rab9 prom act 3.2µM
CCOc1ccc(NC(=O)CSC2=Nc3ccccc3C3=NC(Cc4ccccc4)C(=O)N23)cc1 (stereo not given)	none (no result: ELG1 genotox, SMN2 splice up, NPC1 prom act, Rab9 prom act)
COc1ccc(Nc2nnc(SCC(=O)c3cc4ccccc4o3)s2)cc1	none (no result: SMN2 splice up)
COc1ccccc1CNC(=O)Nc1ccc2c(c1)N(C)C(=O)c1ccccc1S2	none (no result: ELG1 genotox, SMN2 splice up, NPC1 prom act, Rab9 prom act)
Cc1ccc(NC(=O)c2ccc3c(SCC(=O)O)c4c(nc3c2)CCCC4)c(Br)c1	FLuc modulator inconclusive (no result: SMN2 splice up)
COc1cc(OC)cc(C(=O)Nc2ccc3nc4n(c(=O)c3c2)CCCCC4)c1	ELG1 genotox inconclusive, SMN2 splice up 18µM, NPC1 prom act 3.2µM, FLuc modulator 12µM, Rab9 prom act 3.5µM
CCCCOc1cccc(-c2cc(C(=O)NNC(=S)NCC)c3ccccc3n2)c1	ELG1 genotox inconclusive, FLuc modulator 1.51µM
Cc1ccc(NC(=O)Cn2c(=O)n(CCC(=O)NCCc3ccccc3)c(=O)c3ccccc32)cc1	none (no result: ELG1 genotox, NPC1 prom act, Rab9 prom act)
CNC(=O)COc1ccc(Nc2nnc(-c3ccc(C)c(S(=O)(=O)NC(C)(C)C)c3)c3ccccc23)cc1	FLuc modulator 15µM (no result: ELG1 genotox, NPC1 prom act, Rab9 prom act)
Cc1cccc(OCCn2nnc3ccccc32)c1C	ELG1 genotox inconclusive, NPC1 prom act inconclusive, FLuc modulator 17µM (no result: SMN2 splice up)
CCN(C(=O)CCN1C(=O)/C(=C/c2ccccc2)SC1=S)C1CCS(=O)(=O)C1 (stereo not given)	FLuc modulator 24µM (no result: SMN2 splice up)

Source: PubChem BioAssay (National Center for Advancing Translational Sciences (NCATS))
